SW480 rerep – inducers of DNA re-replication in SW480 colon cancer cells; SW480 DNA re-replication, Hoechst DNA content imaging, 48 h; Potency, µM (top dose mostly 46.1 µM), without a hit: top-dose re-replication activation, most hits filed as activators; 1.8% of 340,000 active; AID 624297; further: % of control where 0% means no effect; nearly all actives have a fitted effect of over 55% in size
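Readout is total intensity of Hoechst-stained nuclei, excited at 405 nm and collected at 500-530 nm. Compound treatment lasted 48 hr at 37 C in 5% CO2 before staining.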
KB-V1 cytotox – kills drug-selected multidrug resistant KB-V1 cells; KB-V1 MDR cells viability, CellTiter-Glo, 72 h; Potency, µM (titrated, usually from 46.1 µM), actives largely listed as cytotoxic; 3.4% of 400,000 active; further: on the % scale 0 is the no-effect control and ±100 the full control effect; nearly all actives have a fitted effect of over 60% in size
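KB-V1, DMEM (no phenol red) + 10% FBS; cpd pin-transferred, titration series; 72 h, 37 degrees C; CellTiter-Glo, luminescence. Data normalized, curve-fit.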
MCF10A rerep – DNA re-replication induction in MCF 10a cells; MCF 10A DNA re-replication, Hoechst nuclear intensity, 48 h; 2.9% of 350,000 active; AID 624296; Potency, µM (highest dose often 46.1 µM), without a hit: top-dose activity, positive = re-replication, usual class: activators; further: % of control where 0% means no effect; nearly all actives have a fitted effect of over 50% in size
KB-3-1 tox – kills parental KB-3-1 adenocarcinoma cells. Potency, µM (doses to about 46.1 µM), actives largely listed as cytotoxic. 1.4% of 400,000 active. AID 1347075. KB-3-1 viability, CellTiter-Glo ATP luminescence, 72 h; further: on the % scale 0 is the no-effect control and ±100 the full control effect; nearly all actives have a fitted effect of over 60% in size
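Cytotoxicity in the drug-sensitive parental line KB-3-1 was scored as loss of CellTiter-Glo luminescence following 72 h incubation with compound. Values come from curve fitting of normalized concentration-response data.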
PINK1 expr mod – PINK1 expression modulation; PINK1 immunofluorescence, high-content cytometry, 24 h; Potency, µM (series often up to 76.6 µM), for the others: top-dose activation (PINK1 increase), actives largely listed as activators; 0.2% of 410,000 active; active means well fitted activation curve with a large enough effect; inconclusive means small, poorly fitted or top-dose-only effect; cell line not stated here; further: % of control where 0% means no effect; nearly all actives have a fitted effect of over 65% in size
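PINK1 protein, normally rapidly degraded, was detected by immunofluorescence after 24 hour compound treatment of a stable cell line. Titration data (5 concentrations) came from laser-scanning cytometry, with CCCP-treated wells as controls.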
* marks the source's active call; other numbers are inactive results; i = inactive; ? = inconclusive; . = not tested or not shown; ! = repeats disagree; [ ] = dose if it differs, or a comment. Rows were chosen to be rich in hits. Some 6.7% of all compounds tested hit in one or more screens of this group. Unless noted, the call rests on the fitted dose curve; in most records, active means well fitted curve in the direction sought with a large enough effect; inconclusive means small, poorly fitted or top-dose-only effect, or another doubt; inactive means no such curve, though single readings can be large; an effect the other way counts as inactive or inconclusive. Potency means the concentration at half of the fitted maximal effect.

SMILES	SW480 rerep	KB-V1 cytotox	MCF10A rerep	KB-3-1 tox	PINK1 expr mod
Cc1nn(Cc2ccccc2Cl)c(C)c1C(=O)NCc1ccco1	-8.6%	i	2.5%	i	0.5%
C#CC[N+](C)(C)CCCCCCCCCC	20.6µM*	i	?	3.66µM*	4.9%
COc1ccccc1CNS(=O)(=O)c1ccc(S(=O)(=O)NC2CC2)cc1	?	i	-9.0%	i	5.5%
COc1ccc(C(CNC(=O)COc2ccc(Cl)c(C)c2)N2CCOCC2)cc1 (configuration not stated)	.	.	.	.	0.7%
COCCOC(=O)c1[nH]c2c(c1C)C(=O)CC(c1cccs1)C2 (configuration not stated)	2.59µM*	1.46µM*	?	1.84µM*	9.3%
CCOC(=O)C1=CCN(S(=O)(=O)c2ccc(F)cc2)C1c1cccc(Cl)c1 (configuration not stated)	.	8.2µM*	.	?	1.8%
Cc1cc(NC(=O)CN2C(=O)NC3(CCCCCC3)C2=O)ccc1Br	-6.2%	i	7.6%	i	2.3%
CCCNC(=O)c1ccc2c(=O)c(O)c(-c3cccc(Br)c3)[nH]c2c1	-18.6%[9.22 µM]	i	-33.8%	11.6µM*	-1.2%
Cc1oc(C(C)(C)C)cc1C(=O)N1CCN(C(c2ccccc2)c2ccccc2)CC1	?	i	11.6µM*	i	?
Cc1ccc(CN(C)C(=O)c2ccccc2Oc2ccccc2)o1	?	20.6µM*	6.5%	i	-4.1%
C=CCn1c(SCc2nc3ccccc3[nH]2)nnc1-c1cccc(OC)c1	-13.9%	3.66µM*	8.1%	i	-2.1%[38.3 µM]
O=C1c2ccccc2-c2onc3ccc(Oc4ccccc4)c1c23	8.8%	23.1µM*	?	?	-2.6%
Cc1cccc(N(CC(=O)Nc2ccc(F)cc2)S(C)(=O)=O)c1	6.3%	16.4µM*	-0.7%	i	-4.5%
O=C1CCC(/C=C/c2ccccc2)=NN1	-30.9%	5.17µM*	0.3%	?	-0.3%
O=S(=O)(Nc1cccc(-c2cn3cccnc3n2)c1)c1ccc(-c2ccccc2)cc1	10.6%	i	24.8%	i	1.2%
Cc1ccccc1-c1nc2c(s1)CCc1onc(-c3ccc(Cl)cc3)c1-2	1.3%	i	-0.5%	i	-0.4%
CC(C)S(=O)(=O)C1=NSC2=NC(=O)/C(=C\c3ccc(-c4ccccc4)o3)C(=N)N21	?	16.4µM*	16.4µM*	i	16.2%
COc1ccc(C(=O)c2sc3nc(-c4ccccc4)ccc3c2N)cc1	20.6µM*	i	3.66µM*	?	4.7%
CCCOc1ccc(CSCCNC(=S)Nc2ccccc2)cc1	14.8%	?	?	i	?
Cc1nc(NC2=NCN(Cc3cccnc3)CN2)nc2ccccc12	-4.3%	i	7.8%	i	-1.3%[38.3 µM]
O=C(Nc1nc(-c2cccs2)cs1)c1ccc(Cl)cc1	0.5%	20.6µM*	?	?	3.6%
CCC1CN(CCNC(=O)c2ccccc2-n2cccn2)Cc2cc(OC)ccc2O1 (configuration not stated)	.	.	.	.	-0.3%
OCCNCc1cc(Br)ccc1OCc1ccc(Cl)cc1	14.1%	9.2µM*	9.9%	i	1.6%
c1ccc(-c2nnc3ccc(N4CCCC4)nn23)cc1	-2.6%	i	3.1%	i	4.0%
COc1cc(CN2CCC3(CCC(CNC(=O)c4ccccc4)O3)CC2)cc(OC)c1 (configuration not stated)	.	.	.	.	0.4%
SMILES	SW480 rerep	KB-V1 cytotox	MCF10A rerep	KB-3-1 tox	PINK1 expr mod
CC(C)c1cc(C(=O)OCC(=O)NC2CCS(=O)(=O)C2)c(O)c(C(C)C)c1 (configuration not stated)	.	i	.	i	-0.3%
CC(=O)CSc1nc2ccc(Nc3nc(N4CCOCC4)nc(N4CCOCC4)n3)cc2s1	?	?	10.2%	?	-1.3%
COc1cc(/C=C/c2ccnc3ccccc23)cc(OC)c1OC	.	?	.	?	12.8%
CCOC(=O)c1c(C)oc2ccc(O)c(CN(C)C)c12	-1.7%	i	2.9%	i	-2.6%
Cc1ccc(-n2nnnc2-c2cnc(N3CCCC3)nc2C(F)(F)F)cc1	?	?	10.7%	?	-3.0%
COC(=O)[C@@H]1CCCN1C(=O)c1cc(NC(=O)C2CCC2)c2c(c1)nc(-c1ccncc1)n2C	.	.	.	.	-0.3%
COc1ccccc1C(NC(=O)C1CCN(CCOc2ccccc2)CC1)c1ccccn1 (configuration not stated)	.	i	.	i	2.0%
COc1cccc(/C=N/Nc2nc(Nc3ccc([N+](=O)[O-])cc3)nc(N3CCCC3)n2)c1O	5.8µM*	?	5.8%	16.4µM*	2.2%
NC(=O)[C@H]1O[C@@H](O)[C@H](O)[C@@H](O)[C@@H]1O	-1.8%	.	-0.1%	.	.
CCOc1ccc(NC(=O)Cn2cc(C(=O)c3ccc(F)cc3)c(=O)c3cc4c(cc32)OCO4)cc1	.	.	.	.	-0.1%
Cc1cccc(N2CCC(N3CCN(C4CCCCC4)C(CCO)C3)CC2)c1C (configuration not stated)	-7.4%	i	16.4µM*	i	3.6%
COc1cc(NC(=O)Cn2nc(C(F)(F)F)c3c2CCC3)cc(OC)c1OC	.	i	.	16.4µM*	0.3%
Cc1ccc(NC(=S)NC(=O)c2c(-c3ccccc3Cl)noc2C)cc1	-5.5%	20.6µM*	16.5%	i	3.9%
CCCCOC(=O)c1cc(-c2ccc(/C=N/n3cnnc3)o2)ccc1Cl	2.1%	18.4µM*	-2.9%	i	2.8%
Fc1ccc(C[n+]2csc3ccccc32)cc1	7.6%	i	?	i	3.0%
CCCNC(=O)c1ccc2c(=O)c(O)c(-c3ccc(F)cc3)[nH]c2c1	5.1%	i	-2.5%	?	-0.1%
CCOC(=O)c1oc2ccc(S(=O)(=O)N3CCC(C)CC3)cc2c1C	1.2%	16.4µM*	16.3%	i	-0.1%[38.3 µM]
COCCNC(=O)C12CC3CC(C1)CC(c1ccccc1)(C3)C2	-10.4%	i	7.0%	i	-1.2%
C#CCSC1=C(C#N)C(c2cccs2)C(C(=O)OCC)=C(C)N1 (configuration not stated)	3.5%	10.3µM*	14.3%	i	10.4%[38.3 µM]
Cn1nc(C(=O)NNC(=O)COc2ccccc2)c2ccccc2c1=O	0.2%	i	5.4%	i	-1.0%
NC(=O)c1ccccc1NC(=O)c1ccc(-c2ccc(Br)cc2)o1	.	i	.	i	0.6%
Cc1nc2nc(C)c(CCC(=O)N3CCc4ccccc43)c(C)n2n1	-6.2%	20.6µM*	1.9%	i	8.0%[38.3 µM]
CCCOc1ccc(CCCN=C(N)N)cc1Cl	21.3%	i	?	20.6µM*	-1.9%
Cn1c(=O)c2cc(S(=O)(=O)NCCC(=O)N3CC=C(c4ccccc4)CC3)ccc2n(C)c1=O	-0.5%	23.1µM*	-12.1%	i	1.0%[38.3 µM]
O=C(NCC(c1ccco1)N1CCCC1)c1cccc(S(=O)(=O)Nc2ccc(Br)cc2)c1 (configuration not stated)	9.0%	.	?	.	2.2%
COc1cccc(C(=O)Nc2ccccc2-c2ccccc2)c1	-2.4%	i	-2.7%	i	0.3%
COc1cc(/C=N/NC(=O)c2sc3nc(C)cc(C)c3c2N)ccc1O	?	i	14.6µM*	i	11.1%
